Bioassay records: PubChem BioAssay, several laboratories
APP 5UTR inh: APP translation inhibition; 190,000 tested, 0.82% active; AID 1285; inhibition, % at 2 µM; SH-SY5Y APP 5'UTR-luciferase reporter, luminescence;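 active = inhibition above a set limit, derived from the sample mean plus 3 SD, cut at about 45% in these data; inconclusive = one replicate passes the limit while the other fails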
KLF5 inh: kruppel-like factor 5 inhibition | 290,000 tested, 0.23% active | AID 1700 | inhibition, % at 5 µM | DLD-1 KLF5 promoter-luciferase reporter, luminescence;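 active = inhibition above a per-plate limit of that plate's mean compound inhibition plus 3 SD, cut at about 60% in these data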;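 also: 0% = DMSO wells and 100% = LY294002 at 200 µM; higher means less KLF5 promoter-driven luciferase light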
aSyn UTR inh: MLPCN primary screen, SNCA 5' untranslated region. 300,000 tested, 0.82% active. inhibition, % (tested at 7.5 µM). alpha-synuclein 5'UTR reporter, inhibitor activity; in the data active = inhibition above about 60%; inconclusive = no clear call, values can overlap the other calls;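 also: H4 neuroglioblastoma cells stably carrying SNCA 5'UTR luciferase fusion; 0% = DMSO wells and 100% = positive control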
IEC-6 tox: counter-screen for KLF5 inhibitors: cytotoxicity in IEC-6 cells. inhibition, % at 5 µM. 290,000 tested, 0.78% active. IEC-6 cytotoxicity, luminescence viability. AID 1825; in the data active = inhibition above about 22%;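 also: 0% = plate median of test compound wells and 100% = cytotoxic reference compound wells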
Ba/F3 V617F tox: reduce viability of Ba/F3 cells dependent on JAK2V617F. Ba/F3 EpoR-JAK2V617F viability, ATP luminescence. inhibition, % at 5.6 µM. 220,000 tested, 1.1% active;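 active = inhibition above the campaign mean plus 3 SD over all tested compounds, cut at about 24% in these data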;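 also: cytokine-independent growth of Ba/F3 cells driven by EpoR plus mutant JAK2; 0% = DMSO-treated cells and 100% = JAK inhibitor I control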
BaF3 tox: counter-screen for JAK2V617F inhibitors: parental Ba/F3 viability inhibitors; 220,000 tested, 1.1% active; CellTiter-Glo ATP luminescence; inhibition, % at 5.6 µM;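 active = inhibition above a per-campaign cutoff, the mean inhibition of all tested compounds plus 3 SD, cut at about 27% in these data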;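 also: 0% = DMSO wells and 100% = JAK Inhibitor I control wells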
* = called active by the depositor; ? = inconclusive; nt = no result shown. The list is not random: actives were taken first. Their share in the collection is about 2.1%.

SMILES	APP 5UTR inh	KLF5 inh	aSyn UTR inh	IEC-6 tox	Ba/F3 V617F tox	BaF3 tox
Clc1ccc(C[n+]2cc(-c3ccccc3)n3c2CCCCC3)c(Cl)c1	-7.9	3.9	-18.2	12.1	85.6*	79.3*
Cc1ccccc1C(=O)N/N=C/c1ccc([N+](=O)[O-])s1	43.0	-20.1	93.4*	1.7	2.5	5.3
O=C(NNC(=S)NC1CCCCC1)c1sc2ccccc2c1Cl	-15.1	-6.3	-6.1	-2.9	-4.8	-1.1
COC(=O)c1ccc(OS(=O)(=O)N(C)C)cc1	-26.8	-26.6	-87.8	3.1	-2.3	35.6*
COc1ccc(Nc2nc3ccc(C)cc3cc2C#N)c(OC)c1	4.3	-15.7	-49.8	4.2	-1.9	1.5
COc1ccc(NC(=O)c2ccc3c(=O)n(-c4ccc(OC)cc4OC)c(=S)[nH]c3c2)cc1	-1.7	-24.3	-4.7	-1.4	-2.4	1.5
O=C(Nc1ccc(OC(=O)c2ccco2)cc1)c1ccco1	-11.3	-32.2	-4.7	-0.3	-3.0	3.5
CN(Cc1cn(C)nc1-c1ccc(Oc2ccccc2)cc1)C1CCOC1 (stereo unspecified)	nt	-13.3	17.7	-1.6	-0.5	3.8
O=c1c2ccccc2[nH]c(=S)n1Cc1cccnc1	56.1*	5.7	-16.6	2.0	-2.1	1.0
COc1ccc(S(=O)(=O)N2CCC3(CC2)OCCN3S(=O)(=O)c2ccccc2)cc1OC	nt	nt	18.4	nt	nt	nt
COc1ccc(C)cc1Nc1n[n+](-c2ccccc2)c(-c2ccc(N(C)C)cc2)s1	nt	-20.7	-40.8	0.9	nt	nt
COC(=O)c1cn(C(=O)c2ccc(C)cc2)c2ccccc12	-2.3	-41.7	-35.5	-1.0	-1.7	-0.1
C=CCSc1nc2sc(C)c(C)c2c(=O)n1CC=C	10.9	-8.7	-19.1	-3.0	-4.7	-0.5
Cc1cccc(C(=O)Nc2cccc3cccnc23)c1	nt	-93.8	-56.3	8.3	nt	nt
Cc1ccc[n+](C(C)C(=O)c2ccc(-c3ccccc3)cc2)c1 (stereo unspecified)	-9.1	-24.2	2.4	-12.0	57.7*	68.7*
Cc1ccc(-c2cn(-c3ccc(OC(F)F)cc3)c3[n+]2CCCCC3)cc1	nt	-6.6	-6.1	16.5	77.8*	73.1*
O=C(N/N=C/c1ccc([N+](=O)[O-])s1)c1ccccc1	24.1	3.4	67.5*	2.4	5.2	7.1
Cc1ncc(CO)c(/C=N/Nc2ccc(C(F)(F)F)cn2)c1O	nt	52.0	87.6*	-3.0	nt	nt
CC(=O)[C@]1(O)Cc2c(O)c3c(c(O)c2[C@@H](O[C@H]2C[C@H](N)[C@H](O)[C@H](C)O2)C1)C(=O)c1ccccc1C3=O	nt	nt	110.1*	nt	nt	nt
CCOc1ccc2c(c1)c(N=NC(=N)N)c(O)n2C	-2.3	-19.0	-2.2	13.0	43.9*	68.8*
O=C(CC1(O)C(=O)N(Cc2cccc3ccccc23)c2ccccc21)c1cccnc1 (stereo unspecified)	55.8*	-29.4	0.6	12.0	68.1*	54.3*
CCCc1nc2c(sc3nc4c(cc32)COC(C)(C)C4)c(=O)n1Cc1ccco1	-7.5	-21.8	-64.7	-1.6	1.1	6.8
CCOC(=O)N1CCN(Cc2cc(Cl)c3cccnc3c2O)CC1	83.3*	41.7	44.2	14.5	2.5	9.6
O=C(Nc1cccc(Cl)c1)Nc1ccnc(-c2cccnc2)n1	56.5*	-8.1	25.2	-9.5	7.5	0.5
CCCCOc1ccc(CN=C(N)N)cc1Cl	nt	-14.8	14.5	8.1	14.9	35.2*
SMILES	APP 5UTR inh	KLF5 inh	aSyn UTR inh	IEC-6 tox	Ba/F3 V617F tox	BaF3 tox
CCc1ccc(/C=C/c2c[nH]c3ccccc23)[n+](CC)c1	-0.9	-9.0	9.8	-3.1	94.3*	79.0*
COc1ccc(Nc2nc(-c3cc4cccc(OC)c4oc3=O)cs2)cc1	-24.2	15.9	-83.0	3.9	2.2	5.0
COc1ccc(-c2c[n+]3c(n2-c2ccccc2)SCC3)cc1OC	-31.2	5.5	15.7	3.0	46.2*	76.6*
O=C(Nc1ncc(Cc2cccc([N+](=O)[O-])c2)s1)c1ccco1	-46.8	3.4	-4.9	6.1	17.9	27.2*
Nc1nc(NCCOCCO)nc(NC2CCCCC2)c1[N+](=O)[O-]	nt	-14.8	67.6*	-2.1	nt	nt
Cc1csc2nc(SCC(=O)N3CCN(c4ccccc4)CC3)[nH]c(=O)c12	nt	-20.5	7.8	-4.8	nt	nt
O=C(Cn1ccc(C(F)(F)F)n1)N/N=C/c1ccc(N2CCOCC2)cc1	0.1	-35.6	-26.0	-3.6	4.2	5.0
O=S(=O)(C/C(=C/CO)S(=O)(=O)c1ccccc1)c1ccccc1	79.9*	27.4	-70.8	96.3*	100.6*	100.1*
CCN(C(=O)CSc1nc2ccccc2c(=O)n1CCOC)C1CCS(=O)(=O)C1 (stereo unspecified)	10.3	-38.1	22.5	-2.4	2.5	4.8
COc1cc(C(=O)NNC(=S)NCc2ccco2)cc(OC)c1OC	-2.8	-0.3	5.4	5.4	4.3	90.3*
NCCOc1ccc(C23CC4CC(CC(C4)C2)C3)cc1	-21.2	-43.1	81.0*	7.9	3.0	-3.2
COc1cccc(CN(C)Cc2cc(=O)oc3cc(O)c(Cl)cc23)c1	nt	-13.7	12.5	-5.7	nt	nt
CC(C)C(NC(=O)c1ccc(C(C)(C)C)cc1)C(=O)NCC1(N(C)C)CCCCC1 (stereo unspecified)	nt	-16.4	34.7	2.4	nt	nt
CCOc1ccc2nc3cc(NCc4ccc(OC)cc4)ccc3c(N)c2c1	nt	8.3	108.6*	-2.0	nt	nt
CC1=C(C)/C(=N\OS(=O)(=O)c2ccccc2)C=CC1=O	74.1*	-36.1	-79.9	-5.3	90.6*	91.1*
CN(CC(=O)Nc1ccc(F)cc1)C(=O)COC(=O)CNC(=O)c1sc2ccccc2c1Cl	nt	nt	-15.7	nt	nt	nt
COc1ccc(C(=O)N2CCN(Cc3nc(CC4CC4)no3)CC2)cc1	-6.4	4.4	-15.9	-6.5	0.2	4.3
O=C(NCc1ccc2c(c1)OCO2)C(=O)Nc1cc2c3c(c1)CC(=O)N3CCC2	nt	nt	17.0	nt	nt	nt
COc1ccccc1NC(=O)CN1CCN(CC(=O)Nc2ccc(C)c(F)c2)CC1	nt	-34.0	30.7	0.1	nt	nt
COc1ccccc1NC(=O)C(C)OC(=O)/C(=C/c1ccccc1)NC(C)=O (stereo unspecified)	nt	nt	4.6	nt	nt	nt
COc1ccccc1CC(=O)Nc1ncc(C)s1	nt	4.8	13.2	6.2	nt	nt
CCC(C)Nc1nc(N)c([N+](=O)[O-])c(Nc2cc(OC)ccc2OC)n1 (stereo unspecified)	nt	6.5	97.1*	5.8	1.2	-1.4
Cc1nc(=O)c(-c2ccccc2)c(C)n1Cc1ccccc1	47.5*	-15.9	0.7	-7.6	-3.6	4.4
Cc1ccccc1CNc1ncnc2cc(Cl)ccc12	nt	-3.0	-2.4	9.1	nt	nt
Cc1cc(C(=O)N2CC=C(c3ccccc3)CC2)c2ccccc2n1	nt	nt	43.3	nt	nt	nt
